Data published in PubChem BioAssay (NCATS).
Several values for one entry are separate records, joined by “and”; a condition that tells them apart may be missing. Equal values may be shown once. Results filed as inconclusive are left out. A structure can be active in one record and inactive in another. Activity calls are given as the source filed them. Calls follow the shape of the dose curve; as a rule, active = well fitted curve in the direction sought with a large enough effect; inconclusive = small, poorly fitted or top-dose-only effect, or another doubt; inactive = no such curve, though single readings can be large; an effect the other way counts as inactive or inconclusive.

Assays:
CRL-7250 [1] = assay: Cytotoxic Profiling of Annotated Libraries Using Quantitative High-Throughput Screening (AID 1296008); settings: Five cell lines viability, CellTiter-Glo ATP luminescence, 48-72 h; max response: hits give low values; also: nearly all actives have a fitted effect of over 60% in size; also: potency is read from the fitted curve at half-maximal effect; as to max response: % is scaled to controls: 0 for no effect and ±100 for the full control effect
How it was run: (§1)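 Cytotoxicity was measured as CellTiter-Glo ATP luminescence, read after 10 min at room temperature. Compound treatment of the cells lasted 48 or 72 hr at 37 degrees Celsius in a qHTS format.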

HEK293 = assay: as above; settings: Five cell lines viability, CellTiter-Glo ATP luminescence, 48-72 h; max response: hits give low values
How it was run: as §1

HaCat [2] = assay: as above; settings: Five cell lines viability, CellTiter-Glo ATP luminescence, 48-72 h; max response: hits give low values
How it was run: as §1

KB-3-1 = assay: as above; settings: Five cell lines viability, CellTiter-Glo ATP luminescence, 48-72 h; max response: hits give low values
How it was run: as §1

NIH3T3 [3] = assay: as above; settings: Five cell lines viability, CellTiter-Glo ATP luminescence, 48-72 h; max response: hits give low values
How it was run: as §1

CRL-7250 [4] = assay: qHTS assay to identify novel small-molecules to repurpose for Merkel cell carcinoma treatment (AID 1296009); settings: MCC and control cell lines, CellTiter-Glo viability, 72 h; at 44.8 µM (top of the series) unless noted; also: nearly all actives have a fitted effect of over 60% in size
How it was run: (§2)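 Cell viability measured by CellTiter-Glo following 72 hr compound treatment at 37 degree celsius, with NPC and MIPE libraries tested in 8- and 11-point concentration series.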

HEK293T = assay: as above; settings: MCC and control cell lines, CellTiter-Glo viability, 72 h; at 44.8 µM (top of the series) unless noted
How it was run: as §2

MCC-13 = assay: as above; settings: MCC and control cell lines, CellTiter-Glo viability, 72 h; series mostly up to 46 µM
How it was run: as §2

MKL-1 = assay: as above; settings: MCC and control cell lines, CellTiter-Glo viability, 72 h; series mostly up to 46 µM
How it was run: as §2

MKL-2 = assay: as above; settings: MCC and control cell lines, CellTiter-Glo viability, 72 h; series mostly up to 46 µM
How it was run: as §2

UISO = assay: as above; settings: MCC and control cell lines, CellTiter-Glo viability, 72 h; series mostly up to 46 µM
How it was run: as §2

WaGa = assay: as above; settings: MCC and control cell lines, CellTiter-Glo viability, 72 h; series mostly up to 46 µM
How it was run: as §2

C33A = assay: Primary qHTS to identify gynecologic anti-cancer compounds using libraries of approved drugs and bioactive compounds (AID 1345084); settings: Gynecologic cancer cell panel viability, ATPlite luminescence, 48 h; series mostly up to 57.5 µM; also: % is scaled to controls: 0 for no effect and ±100 for the full control effect; nearly all actives have a fitted effect of over 55% in size
How it was run: (§3)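 Cell viability after 48 h drug treatment, ATPlite luminescence readout; five doses.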

CASKI = assay: as above; settings: Gynecologic cancer cell panel viability, ATPlite luminescence, 48 h; series mostly up to 57.5 µM
How it was run: as §3

TAB165 = assay: qHTS profiling for inhibitors of Plasmodium falciparum proliferation (AID 504749); settings: P. falciparum in erythrocytes, SYBR Green DNA, 72 h; series mostly up to 28.7 µM
How it was run: (§4)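 In a 72 h erythrocytic culture (37 C, humidified, 5% CO2) at 2.5% hematocrit and 0.3% starting parasitemia, compounds were tested; SYBR Green I in detergent lysis buffer stained parasite DNA overnight.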

HACAT [5] = assay: qHTS assay to identify novel small-molecules to repurpose for Merkel cell carcinoma treatment (AID 1296009); settings: MCC and control cell lines, CellTiter-Glo viability, 72 h; at 44.8 µM (top of the series) unless noted; also: nearly all actives have a fitted effect of over 60% in size
How it was run: as §2

CAOV3 = assay: Primary qHTS to identify gynecologic anti-cancer compounds using libraries of approved drugs and bioactive compounds (AID 1345084); settings: Gynecologic cancer cell panel viability, ATPlite luminescence, 48 h; series mostly up to 57.5 µM; also: % is scaled to controls: 0 for no effect and ±100 for the full control effect; nearly all actives have a fitted effect of over 55% in size
How it was run: as §3

W2 = assay: qHTS profiling for inhibitors of Plasmodium falciparum proliferation (AID 504749); settings: P. falciparum in erythrocytes, SYBR Green DNA, 72 h; series mostly up to 28.7 µM
How it was run: as §4

MCC-26 = assay: qHTS assay to identify novel small-molecules to repurpose for Merkel cell carcinoma treatment (AID 1296009); settings: MCC and control cell lines, CellTiter-Glo viability, 72 h; series mostly up to 46 µM; also: nearly all actives have a fitted effect of over 60% in size
How it was run: as §2

NIH3T3 [6] = assay: as above; settings: MCC and control cell lines, CellTiter-Glo viability, 72 h; at 44.8 µM (top of the series) unless noted
How it was run: as §2

COC(=O)[C@@H](N)CCCN/C(N)=N/[N+](=O)[O-]
inactive: outcome (CRL-7250 [1]) | outcome (HEK293) | max response (HaCat [2]) -19.5% | max response (KB-3-1) -3.97% | max response (NIH3T3 [3]) 1.98% | outcome (CRL-7250 [4]) | outcome (HEK293T) | outcome (MCC-13) | Potency (MKL-1) | Potency (MKL-2) | Potency (UISO) | Potency (WaGa) | Potency (C33A) | outcome (CASKI)

O=C(O)CCCc1ccc(N(CCCl)CCCl)cc1
inactive: Potency (TAB165) | outcome (CRL-7250 [1]) | max response (HEK293) -24.7% | outcome (HaCat [2]) | max response (KB-3-1) 1.55% | outcome (KB-3-1) | max response (NIH3T3 [3]) -8.46% and -0.549% | outcome (CRL-7250 [4]) | outcome (HACAT [5]) | outcome (MCC-13) | Potency (MKL-1) | Potency (MKL-2) | Potency (UISO) | Potency (WaGa) | Potency (C33A) | outcome (CAOV3) | outcome (CASKI)

C=C(C)[C@H]1CN[C@H](C(=O)O)[C@H]1CC(=O)O
inactive: Potency (TAB165) | Potency (W2) | max response (CRL-7250 [1]) 1.07% | max response (HEK293) 0.123% | outcome (HaCat [2]) | max response (KB-3-1) 4.34% | outcome (NIH3T3 [3]) | outcome (HACAT [5]) | outcome (MCC-13) | Potency (MCC-26) | Potency (MKL-1) | Potency (MKL-2) | outcome (NIH3T3 [6]) | Potency (UISO) | Potency (WaGa) | Potency (C33A) | outcome (CAOV3) | outcome (CASKI)

NNc1ccccc1
inactive: Potency (TAB165) | outcome (CRL-7250 [1]) | max response (HEK293) 3.08% | max response (HaCat [2]) 1.05% | max response (KB-3-1) -8.39% | max response (NIH3T3 [3]) 4.99% | outcome (CRL-7250 [4]) | outcome (MCC-13) | Potency (MCC-26) | Potency (MKL-1) | Potency (MKL-2) | Potency (WaGa) | Potency (C33A) | outcome (CASKI)

CC(C)c1cccc(C(C)C)c1O
inactive: Potency (TAB165) | Potency (W2) | max response (CRL-7250 [1]) -8.58% and -1.5% | max response (HEK293) -6.49% | outcome (HEK293) | outcome (HaCat [2]) | max response (KB-3-1) 9.44% | max response (NIH3T3 [3]) 0.687% | outcome (HACAT [5]) | outcome (HEK293T) | outcome (MCC-13) | Potency (MCC-26) | Potency (MKL-1) | Potency (MKL-2) | Potency (UISO) | Potency (WaGa) | Potency (C33A) | outcome (CASKI)

O=C(O)/C=C\C(=O)O
inactive: max response (CRL-7250 [1]) -1.31% | max response (HEK293) -3.36% | max response (HaCat [2]) 1.05% | max response (KB-3-1) -5.31% | max response (NIH3T3 [3]) -5.56%

CC(=O)OCC1=C(C(=O)O)N2C(=O)[C@@H](N)[C@H]2SC1
inactive: max response (CRL-7250 [1]) -3.91% | outcome (CRL-7250 [1]) | max response (HEK293) 0.778% and -3.29% | max response (HaCat [2]) -3.66% and 4.2% | max response (KB-3-1) -19.8% | outcome (KB-3-1) | max response (NIH3T3 [3]) 1.92% and 4.65% | outcome (CRL-7250 [4]) | outcome (MCC-13) | Potency (MCC-26) | Potency (MKL-1) | Potency (UISO) | Potency (C33A) | outcome (CAOV3) | outcome (CASKI)

CCC1(c2ccc(N)cc2)CCC(=O)NC1=O (centres undefined)
inactive: max response (CRL-7250 [1]) 1.43% and -1.25% | max response (HEK293) 4.46% | outcome (HEK293) | max response (HaCat [2]) 2.56% and -2.32% | max response (KB-3-1) 5.24% and 0.522% | max response (NIH3T3 [3]) 1.87% and -15.6% | outcome (HEK293T) | outcome (MCC-13) | Potency (MKL-1) | Potency (MKL-2) | Potency (UISO) | Potency (WaGa) | Potency (C33A) | outcome (CAOV3) | outcome (CASKI)

C[C@]12CC[C@@H]3c4ccc(OC(=O)N(CCCl)CCCl)cc4CC[C@H]3[C@@H]1CC[C@@H]2OP(=O)(O)O
active: Potency (CRL-7250 [1]) 10.5 µM
inactive: outcome (CRL-7250 [1]) | max response (HEK293) -12.2% | max response (HaCat [2]) 4.84% | outcome (HaCat [2]) | max response (KB-3-1) -0.529% | outcome (KB-3-1) | max response (NIH3T3 [3]) 2.9% | outcome (CRL-7250 [4]) | outcome (HACAT [5]) | outcome (MCC-13) | Potency (MKL-1) | Potency (MKL-2) | Potency (UISO) | Potency (WaGa) | Potency (C33A) | outcome (CASKI)

Nc1ccccc1C(=O)O
inactive: Potency (TAB165) | Potency (W2) | max response (CRL-7250 [1]) -2.31% | max response (HEK293) -5.49% | outcome (HaCat [2]) | max response (KB-3-1) -19.2% | max response (NIH3T3 [3]) 3.28% | outcome (HACAT [5]) | outcome (MCC-13) | Potency (MCC-26) | Potency (MKL-1) | Potency (MKL-2) | Potency (UISO) | Potency (WaGa) | Potency (C33A) | outcome (CAOV3) | outcome (CASKI)

C[N+]1(CCF)[C@@H]2CC[C@H]1CC(OC(=O)C(O)(c1ccccc1)c1ccccc1)C2 (some centres undefined)
inactive: outcome (CRL-7250 [1]) | max response (HEK293) -5.81% | outcome (HaCat [2]) | max response (KB-3-1) -9.39% | outcome (NIH3T3 [3]) | outcome (CRL-7250 [4]) | outcome (HACAT [5]) | outcome (MCC-13) | Potency (MCC-26) | Potency (MKL-1) | Potency (MKL-2) | outcome (NIH3T3 [6]) | Potency (UISO) | Potency (WaGa) | Potency (C33A) | outcome (CAOV3) | outcome (CASKI)

NC1=NC(=O)C(c2ccccc2)O1 (centres undefined)
inactive: max response (CRL-7250 [1]) -3.81% | max response (HEK293) 2.82% | outcome (HaCat [2]) | max response (KB-3-1) 4.09% | max response (NIH3T3 [3]) 3.43% | outcome (HACAT [5]) | outcome (MCC-13) | Potency (MCC-26) | Potency (MKL-1) | Potency (MKL-2) | Potency (UISO) | Potency (WaGa) | Potency (C33A) | outcome (CASKI)

O=P1(N(CCCl)CCCl)NCCCO1 (centres undefined)
inactive: Potency (TAB165) | Potency (W2) | max response (CRL-7250 [1]) -3.83% and -4.06% | max response (HEK293) -27.8% and -15.3% | max response (HaCat [2]) -5.79% | outcome (HaCat [2]) | max response (KB-3-1) 2.64% and 7.08% | max response (NIH3T3 [3]) -16.8% and -12.6% | outcome (HACAT [5]) | outcome (MCC-13) | Potency (MKL-1) | Potency (MKL-2) | Potency (UISO) | Potency (WaGa) | Potency (C33A) | outcome (CAOV3) | outcome (CASKI)

CC(NC(C)(C)C)C(=O)c1cccc(Cl)c1 (centres undefined)
inactive: max response (CRL-7250 [1]) -10.7% | outcome (CRL-7250 [1]) | max response (HEK293) -3.26% and -3.1% | outcome (HEK293) | max response (HaCat [2]) -7.82% | outcome (HaCat [2]) | max response (KB-3-1) -3.99% and 2.03% and 8.68% | max response (NIH3T3 [3]) -22.3% and 1.31% | outcome (NIH3T3 [3]) | outcome (CRL-7250 [4]) | outcome (HACAT [5]) | outcome (HEK293T) | outcome (MCC-13) | Potency (MKL-1) | Potency (MKL-2) | outcome (NIH3T3 [6]) | Potency (UISO) | Potency (WaGa) | Potency (C33A) | outcome (CAOV3) | outcome (CASKI)
